# Results published in PMC7862700, “An all-to-all approach to the identification of sequence-specific readers for epigenetic DNA modifications on cytosine”.
# What was measured:
# Assay in all cases: DAPPL (digital affinity profiling via proximity ligation, sequencing); 10 mM Tris-HCl pH 7.5, 50 mM NaCl, 1 mM DTT, 4% glycerol, room temperature, 30 min; GST-TFs on glutathione beads, 16-mer random dsDNA library, 0.1% formaldehyde crosslink after washing; high values mean tight binding
# [1] = molecular target: ETV5 (Homo sapiens, UniProt P41161 1-510); conditions: protein: recombinant; tags: N-terminal GST; dsDNA, one strand shown
# Outline: (§1)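 In yeast, human transcription factors were expressed with a GST fusion, then pulled down on glutathione beads and given DNA barcodes. Pooled with a tag-only sample, they were exposed to 200 nmole of a 16-mer random double-stranded DNA library (Tris/NaCl/DTT/glycerol buffer, room temperature, 30 min), washed, crosslinked with 0.1% formaldehyde, proximity-ligated using BsaI/T4 ligase for 1 h at 37 °C, PCR-amplified and read on an Illumina NextSeq500. Each hexamer's frequency of reads for a factor, divided by the matching frequency for the tag-only sample, gives the binding signal.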
# [2] = molecular target: HSF1 (Homo sapiens, UniProt Q00613 1-529); conditions: protein: recombinant; tags: N-terminal GST; chain copies: 3; dsDNA, one strand shown
# Outline: as §1
# [3] = molecular target: T1, SPIC (Homo sapiens, UniProt Q8N5J4 1-248); conditions: protein: recombinant; tags: N-terminal GST; dsDNA, one strand shown
# T1 sequence: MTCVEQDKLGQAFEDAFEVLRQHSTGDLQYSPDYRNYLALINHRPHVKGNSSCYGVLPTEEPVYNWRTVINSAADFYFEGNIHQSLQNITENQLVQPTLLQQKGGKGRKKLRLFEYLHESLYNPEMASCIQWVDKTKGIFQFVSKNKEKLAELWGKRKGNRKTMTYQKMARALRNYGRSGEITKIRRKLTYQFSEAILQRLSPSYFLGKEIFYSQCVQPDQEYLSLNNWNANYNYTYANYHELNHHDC
# Outline: as §1
# [4] = molecular target: ELF4 (Homo sapiens, UniProt Q99607 1-663); conditions: protein: recombinant; tags: N-terminal GST; dsDNA, one strand shown
# Outline: as §1
# [5] = molecular target: T2, ETV2 (Homo sapiens, UniProt O00321 1-342); conditions: protein: recombinant; tags: N-terminal GST; dsDNA, one strand shown
# T2 sequence: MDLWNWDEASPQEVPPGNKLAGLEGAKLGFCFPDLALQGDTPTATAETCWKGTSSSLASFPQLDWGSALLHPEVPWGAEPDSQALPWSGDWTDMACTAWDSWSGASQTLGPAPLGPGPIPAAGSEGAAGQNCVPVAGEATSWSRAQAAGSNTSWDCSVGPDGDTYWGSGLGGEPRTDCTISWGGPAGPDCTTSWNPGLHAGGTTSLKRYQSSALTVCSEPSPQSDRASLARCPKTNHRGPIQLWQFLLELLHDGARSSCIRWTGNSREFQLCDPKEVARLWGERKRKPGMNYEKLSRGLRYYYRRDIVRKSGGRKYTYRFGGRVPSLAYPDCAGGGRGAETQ
# Outline: as §1
# [6] = molecular target: T3, ELF3 (Homo sapiens, UniProt P78545 1-371); conditions: protein: recombinant; tags: N-terminal GST; dsDNA, one strand shown
# T3 sequence: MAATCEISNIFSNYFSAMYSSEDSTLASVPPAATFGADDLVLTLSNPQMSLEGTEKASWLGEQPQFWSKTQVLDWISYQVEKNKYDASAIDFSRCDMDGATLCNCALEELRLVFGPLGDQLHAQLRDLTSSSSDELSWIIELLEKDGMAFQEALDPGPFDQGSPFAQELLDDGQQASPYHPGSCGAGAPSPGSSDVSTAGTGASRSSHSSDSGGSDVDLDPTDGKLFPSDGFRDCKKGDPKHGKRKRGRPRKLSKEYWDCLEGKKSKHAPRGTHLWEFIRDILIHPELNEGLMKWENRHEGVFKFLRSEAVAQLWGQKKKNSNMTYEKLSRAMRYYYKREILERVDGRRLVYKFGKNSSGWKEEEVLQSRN
# Outline: as §1
# [7] = molecular target: CRX (Homo sapiens, UniProt O43186 1-299); conditions: protein: recombinant; tags: N-terminal GST; dsDNA, one strand shown
# Outline: as §1
# [8] = molecular target: T4, ERF (Homo sapiens, UniProt P50548 1-548); conditions: protein: recombinant; tags: N-terminal GST; dsDNA, one strand shown
# T4 sequence: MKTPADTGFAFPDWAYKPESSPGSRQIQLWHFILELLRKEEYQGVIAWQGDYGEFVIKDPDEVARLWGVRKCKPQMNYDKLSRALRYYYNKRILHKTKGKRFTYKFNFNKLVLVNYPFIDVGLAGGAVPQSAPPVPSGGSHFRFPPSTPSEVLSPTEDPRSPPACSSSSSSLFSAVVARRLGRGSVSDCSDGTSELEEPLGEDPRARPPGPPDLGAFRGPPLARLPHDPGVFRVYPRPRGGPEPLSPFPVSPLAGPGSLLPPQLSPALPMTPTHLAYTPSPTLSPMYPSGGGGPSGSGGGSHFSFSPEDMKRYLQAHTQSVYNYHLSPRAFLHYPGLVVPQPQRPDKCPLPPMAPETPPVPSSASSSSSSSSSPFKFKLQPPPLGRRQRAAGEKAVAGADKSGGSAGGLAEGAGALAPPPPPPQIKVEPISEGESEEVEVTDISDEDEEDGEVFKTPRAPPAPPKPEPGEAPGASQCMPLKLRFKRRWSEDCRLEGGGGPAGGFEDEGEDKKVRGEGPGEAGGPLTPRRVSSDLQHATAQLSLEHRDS
# Outline: as §1
# [9] = molecular target: T5, ETV3L (Homo sapiens, UniProt Q6ZN32 1-361); conditions: protein: recombinant; tags: N-terminal GST; dsDNA, one strand shown
# T5 sequence: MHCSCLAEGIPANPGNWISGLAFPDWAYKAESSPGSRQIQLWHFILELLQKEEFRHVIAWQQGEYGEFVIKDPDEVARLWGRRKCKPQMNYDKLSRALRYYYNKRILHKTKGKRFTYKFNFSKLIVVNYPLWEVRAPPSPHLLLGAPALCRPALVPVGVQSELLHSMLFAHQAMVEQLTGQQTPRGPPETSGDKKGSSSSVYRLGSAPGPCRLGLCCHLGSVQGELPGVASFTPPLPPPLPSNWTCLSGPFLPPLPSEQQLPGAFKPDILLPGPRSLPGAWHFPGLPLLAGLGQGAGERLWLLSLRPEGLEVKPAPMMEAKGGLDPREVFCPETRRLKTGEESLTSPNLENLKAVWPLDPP
# Outline: as §1
# [10] = molecular target: T6, ETS2 (Homo sapiens, UniProt P15036 1-469); conditions: protein: recombinant; tags: N-terminal GST; dsDNA, one strand shown
# T6 sequence: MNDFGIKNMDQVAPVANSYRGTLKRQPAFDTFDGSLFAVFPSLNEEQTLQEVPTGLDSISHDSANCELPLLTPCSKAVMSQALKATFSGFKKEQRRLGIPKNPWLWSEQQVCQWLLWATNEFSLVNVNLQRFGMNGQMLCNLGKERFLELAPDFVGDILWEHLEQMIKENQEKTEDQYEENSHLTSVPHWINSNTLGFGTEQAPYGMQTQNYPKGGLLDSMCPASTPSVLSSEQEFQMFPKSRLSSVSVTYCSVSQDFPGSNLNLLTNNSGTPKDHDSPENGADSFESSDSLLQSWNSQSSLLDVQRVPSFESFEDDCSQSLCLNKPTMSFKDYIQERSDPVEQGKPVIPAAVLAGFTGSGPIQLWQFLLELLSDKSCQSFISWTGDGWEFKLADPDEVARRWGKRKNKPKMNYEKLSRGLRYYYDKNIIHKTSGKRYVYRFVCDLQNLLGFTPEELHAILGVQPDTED
# Outline: as §1
# [11] = molecular target: T7, ETV7 (Homo sapiens, UniProt Q9Y603 1-341); conditions: protein: recombinant; tags: N-terminal GST; dsDNA, one strand shown
# T7 sequence: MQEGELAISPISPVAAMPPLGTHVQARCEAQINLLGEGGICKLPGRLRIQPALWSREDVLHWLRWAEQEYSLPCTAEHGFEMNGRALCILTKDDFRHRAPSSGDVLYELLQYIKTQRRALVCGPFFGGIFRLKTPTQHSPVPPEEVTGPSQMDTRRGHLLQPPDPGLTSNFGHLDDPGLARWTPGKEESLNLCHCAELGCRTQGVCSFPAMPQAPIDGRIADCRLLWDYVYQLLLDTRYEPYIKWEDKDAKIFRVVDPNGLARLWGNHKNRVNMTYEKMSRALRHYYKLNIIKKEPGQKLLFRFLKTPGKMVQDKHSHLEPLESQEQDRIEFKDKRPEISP
# Outline: as §1
# [12] = molecular target: T8, ELF5 (Homo sapiens, UniProt Q9UKW6-2 1-255); conditions: protein: recombinant; tags: N-terminal GST; dsDNA, one strand shown
# T8 sequence: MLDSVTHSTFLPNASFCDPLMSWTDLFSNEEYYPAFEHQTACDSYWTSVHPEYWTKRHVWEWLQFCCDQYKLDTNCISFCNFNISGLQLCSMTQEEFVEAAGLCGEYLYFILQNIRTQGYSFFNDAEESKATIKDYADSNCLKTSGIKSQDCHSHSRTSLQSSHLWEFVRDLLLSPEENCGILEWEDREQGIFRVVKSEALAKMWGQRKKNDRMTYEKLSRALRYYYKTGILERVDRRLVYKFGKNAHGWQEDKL
# Outline: as §1
# [13] = molecular target: T9, ETV3 (Homo sapiens, UniProt P41162-2 1-143); conditions: protein: recombinant; tags: N-terminal GST; dsDNA, one strand shown
# T9 sequence: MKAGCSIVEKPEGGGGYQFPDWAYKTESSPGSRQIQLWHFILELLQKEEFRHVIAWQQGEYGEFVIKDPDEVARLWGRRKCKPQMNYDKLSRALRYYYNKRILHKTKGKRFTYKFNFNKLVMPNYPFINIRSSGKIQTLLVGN
# Outline: as §1
# [14] = molecular target: ETV6 (Homo sapiens, UniProt P41212 1-452); conditions: protein: recombinant; tags: N-terminal GST; dsDNA, one strand shown
# Outline: as §1
# [15] = molecular target: ETV1 (Homo sapiens, UniProt P50549 1-477); conditions: protein: recombinant; tags: N-terminal GST; dsDNA, one strand shown
# Outline: as §1
# [16] = molecular target: T10, SPDEF (Homo sapiens, UniProt O95238 1-335); conditions: protein: recombinant; tags: N-terminal GST; dsDNA, one strand shown
# T10 sequence: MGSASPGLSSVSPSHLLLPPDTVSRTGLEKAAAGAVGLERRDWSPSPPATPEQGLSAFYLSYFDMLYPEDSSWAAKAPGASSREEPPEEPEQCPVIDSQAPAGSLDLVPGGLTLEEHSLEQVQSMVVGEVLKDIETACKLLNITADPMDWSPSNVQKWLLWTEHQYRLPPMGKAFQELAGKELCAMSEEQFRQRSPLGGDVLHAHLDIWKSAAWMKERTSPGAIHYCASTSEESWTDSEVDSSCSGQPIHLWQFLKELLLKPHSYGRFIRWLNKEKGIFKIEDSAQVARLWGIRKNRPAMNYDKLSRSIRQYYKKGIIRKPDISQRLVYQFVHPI
# Outline: as §1
# ETV6, sequence (P41212 whole entry): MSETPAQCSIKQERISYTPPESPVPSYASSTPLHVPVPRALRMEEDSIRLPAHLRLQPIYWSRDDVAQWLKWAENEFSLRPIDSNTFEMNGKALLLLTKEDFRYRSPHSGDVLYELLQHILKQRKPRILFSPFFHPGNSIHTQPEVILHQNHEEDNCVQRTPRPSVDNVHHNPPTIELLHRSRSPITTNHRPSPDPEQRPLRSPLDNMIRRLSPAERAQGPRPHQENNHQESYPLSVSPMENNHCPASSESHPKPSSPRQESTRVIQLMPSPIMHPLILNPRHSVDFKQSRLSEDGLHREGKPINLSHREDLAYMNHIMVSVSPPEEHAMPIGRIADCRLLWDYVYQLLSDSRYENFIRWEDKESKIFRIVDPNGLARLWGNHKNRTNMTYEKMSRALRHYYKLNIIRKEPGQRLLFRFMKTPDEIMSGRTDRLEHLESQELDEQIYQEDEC
# HSF1, sequence (Q00613 whole entry): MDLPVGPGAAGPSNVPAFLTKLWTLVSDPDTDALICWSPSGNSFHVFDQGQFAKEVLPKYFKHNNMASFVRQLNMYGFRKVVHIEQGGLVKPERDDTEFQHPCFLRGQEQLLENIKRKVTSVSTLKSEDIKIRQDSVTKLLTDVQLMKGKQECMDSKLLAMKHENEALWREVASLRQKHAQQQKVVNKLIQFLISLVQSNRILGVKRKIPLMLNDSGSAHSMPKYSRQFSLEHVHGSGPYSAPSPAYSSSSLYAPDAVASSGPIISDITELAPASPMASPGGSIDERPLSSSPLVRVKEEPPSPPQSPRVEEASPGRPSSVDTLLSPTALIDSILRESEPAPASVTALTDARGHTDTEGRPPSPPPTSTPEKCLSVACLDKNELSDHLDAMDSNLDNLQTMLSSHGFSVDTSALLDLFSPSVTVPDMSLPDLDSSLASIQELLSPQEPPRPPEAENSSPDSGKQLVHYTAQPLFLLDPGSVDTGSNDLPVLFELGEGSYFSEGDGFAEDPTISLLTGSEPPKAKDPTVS
# CRX, sequence (O43186 whole entry): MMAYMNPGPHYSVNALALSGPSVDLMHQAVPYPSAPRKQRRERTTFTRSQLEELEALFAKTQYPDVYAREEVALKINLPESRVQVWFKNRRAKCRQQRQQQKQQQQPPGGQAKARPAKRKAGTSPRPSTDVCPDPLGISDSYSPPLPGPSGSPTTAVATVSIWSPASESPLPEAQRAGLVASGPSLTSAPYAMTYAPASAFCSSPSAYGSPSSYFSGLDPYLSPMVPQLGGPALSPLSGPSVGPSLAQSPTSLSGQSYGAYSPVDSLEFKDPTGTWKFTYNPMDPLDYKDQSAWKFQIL
# ELF4, sequence (Q99607 whole entry): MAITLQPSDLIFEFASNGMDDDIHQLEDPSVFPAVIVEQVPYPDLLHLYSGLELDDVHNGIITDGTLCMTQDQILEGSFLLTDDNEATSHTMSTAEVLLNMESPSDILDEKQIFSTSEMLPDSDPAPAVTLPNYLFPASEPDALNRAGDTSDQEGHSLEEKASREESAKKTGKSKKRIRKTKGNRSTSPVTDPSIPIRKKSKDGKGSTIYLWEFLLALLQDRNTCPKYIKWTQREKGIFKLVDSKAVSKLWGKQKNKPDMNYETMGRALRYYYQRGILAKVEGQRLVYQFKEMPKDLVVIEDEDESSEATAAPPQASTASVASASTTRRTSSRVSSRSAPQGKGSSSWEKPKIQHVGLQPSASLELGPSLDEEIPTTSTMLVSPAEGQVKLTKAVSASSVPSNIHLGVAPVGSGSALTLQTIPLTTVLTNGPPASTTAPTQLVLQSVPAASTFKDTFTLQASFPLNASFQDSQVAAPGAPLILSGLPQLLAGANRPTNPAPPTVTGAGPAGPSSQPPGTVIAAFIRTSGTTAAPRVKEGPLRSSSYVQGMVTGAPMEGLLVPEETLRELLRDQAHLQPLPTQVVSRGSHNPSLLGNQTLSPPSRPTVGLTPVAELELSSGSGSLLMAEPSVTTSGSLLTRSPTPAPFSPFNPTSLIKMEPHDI
# ETV5, sequence (P41161 whole entry, the tested form may be a part): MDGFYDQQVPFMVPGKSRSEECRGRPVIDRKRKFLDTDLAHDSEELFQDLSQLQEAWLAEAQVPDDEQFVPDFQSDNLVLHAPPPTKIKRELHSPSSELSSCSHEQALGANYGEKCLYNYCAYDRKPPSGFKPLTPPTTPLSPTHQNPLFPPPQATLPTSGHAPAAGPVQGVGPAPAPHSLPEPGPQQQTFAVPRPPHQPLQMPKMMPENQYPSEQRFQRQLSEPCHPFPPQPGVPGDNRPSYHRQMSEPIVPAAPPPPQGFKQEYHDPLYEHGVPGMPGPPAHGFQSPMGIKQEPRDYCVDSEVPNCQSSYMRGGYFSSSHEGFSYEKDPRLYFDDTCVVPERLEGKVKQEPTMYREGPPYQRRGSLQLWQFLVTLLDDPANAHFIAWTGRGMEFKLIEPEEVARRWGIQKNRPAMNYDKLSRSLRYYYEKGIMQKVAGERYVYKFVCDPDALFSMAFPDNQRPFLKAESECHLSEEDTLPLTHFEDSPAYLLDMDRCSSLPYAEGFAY
# ETV1, sequence (P50549 whole entry): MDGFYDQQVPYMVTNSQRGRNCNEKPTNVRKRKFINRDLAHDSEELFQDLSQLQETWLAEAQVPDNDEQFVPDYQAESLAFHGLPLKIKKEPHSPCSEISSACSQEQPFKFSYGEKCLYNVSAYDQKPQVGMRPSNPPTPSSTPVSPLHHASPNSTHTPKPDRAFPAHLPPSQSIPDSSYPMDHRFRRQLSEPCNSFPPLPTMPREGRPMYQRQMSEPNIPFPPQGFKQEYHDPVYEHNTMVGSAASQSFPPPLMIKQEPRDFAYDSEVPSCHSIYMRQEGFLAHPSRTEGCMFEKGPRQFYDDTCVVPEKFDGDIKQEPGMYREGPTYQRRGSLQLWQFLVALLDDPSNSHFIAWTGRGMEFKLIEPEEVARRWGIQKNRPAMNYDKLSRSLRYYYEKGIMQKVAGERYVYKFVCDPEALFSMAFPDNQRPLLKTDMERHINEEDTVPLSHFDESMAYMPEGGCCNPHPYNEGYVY
Sequence,binding signal [1],binding signal [2],binding signal [3],binding signal [4],binding signal [5],binding signal [6],binding signal [7],binding signal [8],binding signal [9],binding signal [10],binding signal [11],binding signal [12],binding signal [13],binding signal [14],binding signal [15],binding signal [16]
TCTAGG,"1.05 fold enrichment (6-mer frequency, TF over GST control)","1.7 fold enrichment (6-mer frequency, TF over GST control)","1.24 fold enrichment (6-mer frequency, TF over GST control)","1.13 fold enrichment (6-mer frequency, TF over GST control)","1.11 fold enrichment (6-mer frequency, TF over GST control)","1.07 fold enrichment (6-mer frequency, TF over GST control)","1.27 fold enrichment (6-mer frequency, TF over GST control)","1.03 fold enrichment (6-mer frequency, TF over GST control)","1.08 fold enrichment (6-mer frequency, TF over GST control)","1.02 fold enrichment (6-mer frequency, TF over GST control)","1.16 fold enrichment (6-mer frequency, TF over GST control)","1.07 fold enrichment (6-mer frequency, TF over GST control)","1.12 fold enrichment (6-mer frequency, TF over GST control)","1.02 fold enrichment (6-mer frequency, TF over GST control)",–,–
CAAGAA,"1.09 fold enrichment (6-mer frequency, TF over GST control)","1.51 fold enrichment (6-mer frequency, TF over GST control)","1.09 fold enrichment (6-mer frequency, TF over GST control)","1.06 fold enrichment (6-mer frequency, TF over GST control)",–,"1.11 fold enrichment (6-mer frequency, TF over GST control)","1.08 fold enrichment (6-mer frequency, TF over GST control)","1.12 fold enrichment (6-mer frequency, TF over GST control)","1.09 fold enrichment (6-mer frequency, TF over GST control)","1.07 fold enrichment (6-mer frequency, TF over GST control)","1.14 fold enrichment (6-mer frequency, TF over GST control)","1.08 fold enrichment (6-mer frequency, TF over GST control)",–,"1.04 fold enrichment (6-mer frequency, TF over GST control)","1.05 fold enrichment (6-mer frequency, TF over GST control)","1.06 fold enrichment (6-mer frequency, TF over GST control)"
